# The other results are listed elsewhere or left out. Records with an inconclusive call do not appear. The source made the active and inactive calls.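 How the source made its calls: active means compounds whose IC50 for blocking JMJD2E demethylation is below 100 µM; inconclusive means dose dependent effect but IC50 above 100 µM; inactive means the rest.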
# Target: Lysine-specific demethylase 4E (Homo sapiens) (UniProt B2RXH2)
# Test: MALDI-TOF-MS Assay for Inhibitors of Human Jumonji Domain Containing 2E (JMJD2E)
# Conditions: recombinant JMJD2E demethylation
# Source text: The fine interplay among methylation states of several lysine residues on the tails of histone proteins is a major determinant of the transcriptional state of the associated DNA coding regions and is commonly referred to as the histone code. Histone lysine demethylases catalyze the removal of methyl groups from methylated lysine sidechains on histones H3 and H4, thus antagonizing the reactions catalyzed by histone lysine methyltransferases. […] In search for novel inhibitors of JMJD2E demethylase, a member of the largest set of histone demethylases belonging to the Fe(II) and 2-oxoglutarate oxygenase (2OG) superfamily, we performed a quantitative high-throughput screen (Inglese 2006). See AID 2147 for details on the primary screen. […]
# For the MS assays, JMJD2E (2 uM), FAS (10 uM) and SA (100 uM) in HEPES buffer, 50 mM, pH 7.5, were incubated with inhibitor (stock solutions in DMSO, final in-assay concentration varied, but final DMSO concentration was 5% of assay mix) for 15 min at room temperature. […] The relative intensities of different methylation states observed in the mass spectra were then used to calculate percentage demethylation, and IC50s were calculated from the variation in percentage demethylation at different inhibitor concentrations.
# Sequence of Lysine-specific demethylase 4E (Homo sapiens) (B2RXH2 1-337 limits assumed): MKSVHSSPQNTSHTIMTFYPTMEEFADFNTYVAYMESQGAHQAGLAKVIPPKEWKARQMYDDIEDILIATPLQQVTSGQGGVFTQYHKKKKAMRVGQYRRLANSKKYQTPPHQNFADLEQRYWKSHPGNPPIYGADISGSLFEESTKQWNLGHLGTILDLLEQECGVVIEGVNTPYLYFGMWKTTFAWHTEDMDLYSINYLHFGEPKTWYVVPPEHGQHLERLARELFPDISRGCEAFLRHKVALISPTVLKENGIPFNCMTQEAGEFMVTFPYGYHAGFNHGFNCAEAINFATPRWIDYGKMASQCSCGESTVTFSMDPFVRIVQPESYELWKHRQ
row,SMILES,Potency
1,Nc1ccc(Nc2cc(O)c3ncccc3c2)cc1,20.2 µM (active)
2,Oc1ccc(/C=C/c2c(F)cccc2F)c2cccnc12,89.6 µM (active)

# — PubChem BioAssay AID2688 (National Center for Advancing Translational Sciences (NCATS), 2010)
